Activity calls are given as the source filed them. Unless noted, how the calls were made is not given here.

Assay [1] in a line: resazurin metabolic signal in HepG2 cells – cell-based, resazurin fluorescence, 24 h, PK04 Diversity Set, profiling panel (AID 1172). Further: test concentration not given here. The note with it: HepG2 viability, higher = more signal. A general note: Alamar Blue is a resazurin reagent that responds to reducing activity.
Assay [2] can be described thus: budding yeast growth changes without added modifier – OD600, strain BY4716, 24 h, basal condition, primary screen (AID 1173). The note with it: S. cerevisiae BY4716 growth, OD600, 24 h; higher = more signal, called active from +8 up or from −8 down.
The nature of assay [3]: viability profiling in MM1S myeloma cells – cell-based, resazurin fluorescence, basal, 24 h, PK04 Diversity Set, profiling panel (AID 1174).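 Further: MM1S multiple myeloma cell line; test concentration not given here.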 As to conditions: higher = more signal, called active from +8 up or from −8 down.
Assay [4] has as its target Dihydroorotate dehydrogenase (quinone), mitochondrial (Plasmodium falciparum (isolate 3D7)) (UniProt Q08210). As to the kind of experiment: inhibition of P. falciparum DHODH – biochemical, C-terminal His tag, absorbance 600 nm, primary screen (AID 1175).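 Further: recombinant parasite enzyme with a five histidine tag at its C terminus; test concentration not given here.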 As to conditions: PfDHODH enzyme, DCIP absorbance 600 nm; higher = more signal, called active from +8 up or from −8 down.

Assay [5] is described as follows: inhibition of PAO1 biofilm formation – strain PAO1, LB-PBS medium, absorbance 600 nm, primary screen (AID 1176). Further: test concentration not given here. The note with it: P. aeruginosa PAO1 growth/biofilm, A600, 12 h; higher = more signal.
Assay [6] in a line: growth modulation of vineyard yeast isolate – strain RM11-1a, OD600, basal, 24 h, primary screen (AID 1177).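 Further: cultures grown under basal conditions with no added stressor; test concentration not given here.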 The note with it: S. cerevisiae RM11-1a growth, OD600, 24 h; higher = more signal, called active from +8 up or from −8 down.
Assay [7] is described as follows: growth of efflux-deficient E. coli DRC39 – strain DRC39, OD650, 24 h, E. coli filamentation inducers, primary screen (AID 1178).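 Further: growth measured as culture turbidity by optical density at 650 nm; test concentration not given here.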 As to conditions: E. coli DRC39 acrAB, higher = more signal, called active from +8 up or from −8 down.
Assay [8] can be described thus: growth of efflux-deficient E. coli DRC39 – strain DRC39, OD650, 48 h, E. coli filamentation inducers, primary screen (AID 1179).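 Further: screen aims at cell division blockers that make cells filament.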 The note with it: E. coli DRC39 delta-acrAB growth, higher = more signal, called active from +8 up or from −8 down.
A short description of assay [9]: viability profiling in RPMI8226 myeloma cells – cell-based, resazurin fluorescence, basal, 24 h, PK04 Diversity Set, profiling panel (AID 1180).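 Further: RPMI8826 multiple myeloma cell line at 5000 cells per well; test concentration not given here.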 The note with it: higher = more signal.
For assay [10], the target named is E3 ubiquitin-protein ligase XIAP (Homo sapiens) (UniProt P98170). As to the kind of experiment: small molecules binding XIAP protein – biophysical, small-molecule microarray, fluorescence 635 nm, primary screen (AID 1181).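 Further: score merges 667 nm emission and signal to noise over triplicate slides.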 The note with it: higher = more signal.
Sequence of E3 ubiquitin-protein ligase XIAP (Homo sapiens) (P98170 whole entry, looked up): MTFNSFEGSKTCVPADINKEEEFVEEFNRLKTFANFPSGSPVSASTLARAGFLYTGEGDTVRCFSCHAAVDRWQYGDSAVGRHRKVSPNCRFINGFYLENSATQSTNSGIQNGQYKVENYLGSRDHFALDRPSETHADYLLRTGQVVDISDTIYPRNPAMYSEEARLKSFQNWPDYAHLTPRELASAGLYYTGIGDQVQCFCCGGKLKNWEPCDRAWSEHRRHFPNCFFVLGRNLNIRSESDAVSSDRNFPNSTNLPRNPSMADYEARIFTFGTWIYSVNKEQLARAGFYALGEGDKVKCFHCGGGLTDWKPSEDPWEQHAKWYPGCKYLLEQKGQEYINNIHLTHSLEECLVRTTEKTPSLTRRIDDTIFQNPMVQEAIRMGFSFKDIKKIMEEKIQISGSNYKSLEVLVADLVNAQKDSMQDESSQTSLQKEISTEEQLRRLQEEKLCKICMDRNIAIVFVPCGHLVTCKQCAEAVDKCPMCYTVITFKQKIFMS

Sequence of Dihydroorotate dehydrogenase (quinone), mitochondrial (Plasmodium falciparum (isolate 3D7)) (Q08210 whole entry, looked up): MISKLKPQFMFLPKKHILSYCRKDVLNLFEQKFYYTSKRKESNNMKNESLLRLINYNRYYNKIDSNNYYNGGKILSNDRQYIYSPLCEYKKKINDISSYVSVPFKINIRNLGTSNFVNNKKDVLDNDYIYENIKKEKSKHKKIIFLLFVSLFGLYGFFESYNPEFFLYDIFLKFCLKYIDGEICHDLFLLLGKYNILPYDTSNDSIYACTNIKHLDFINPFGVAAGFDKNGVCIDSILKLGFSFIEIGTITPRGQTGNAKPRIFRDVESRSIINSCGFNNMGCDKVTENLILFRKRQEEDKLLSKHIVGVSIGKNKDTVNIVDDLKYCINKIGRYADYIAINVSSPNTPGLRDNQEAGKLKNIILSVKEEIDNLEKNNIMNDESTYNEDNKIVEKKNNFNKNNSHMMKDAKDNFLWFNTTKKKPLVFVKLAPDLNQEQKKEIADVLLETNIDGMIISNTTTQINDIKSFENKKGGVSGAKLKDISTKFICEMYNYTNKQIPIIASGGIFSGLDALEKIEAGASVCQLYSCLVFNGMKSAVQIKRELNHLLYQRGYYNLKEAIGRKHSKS

Turning to `COC(=O)C(CC#Cc1ccc2c(c1)[C@]1(C(=O)N2)[C@H](C(=O)N2CCc3cc(OC)c(OC)cc3C2)[C@H]2C(=O)O[C@H](c3ccccc3)[C@H](c3ccccc3)N2[C@@H]1c1ccc(OCCO)cc1)C(=O)OC`, the z-score is -0.0956 in assay [1]; 2.36 (inactive) in assay [2]; -0.229 (inactive) in [3]; 3.55 (inactive) in assay [5]; 4.29 (inactive) in assay [6]; -0.538 (inactive) in [7]. Moreover, the z-score was 0.704 (inactive) in assay [8] and -0.0688 in assay [9]. Moreover, the composite z-score in [4] was -6.24 (inactive); in assay [10] it was 0.23.

As to `COCCOC(=O)N1C(=O)[C@@]2(c3cc(C#CCCO)ccc31)[C@H](c1ccc(OCCO)cc1)N1[C@H](c3ccccc3)[C@H](c3ccccc3)OC(=O)[C@H]1[C@@H]2C(=O)N1CCc2cc(OC)c(OC)cc2C1`, the z-score was -0.398 in [1]; 1.28 (inactive) in [2]; -1.24 (inactive) in [3]; 1.64 (inactive) in assay [5]; 3.35 (inactive) in [6]; 0.154 (inactive) in assay [7]. Besides, the z-score in assay [8] is 0.554 (inactive); in assay [9], 0.908. In addition, the composite z-score was -1.02 (inactive) in [4] and -0.102 in [10].

As for `COc1ccccc1CN1C(=O)c2ccccc2[C@@H](C(=O)NCC(C)C)[C@@H]1c1ccc(CO)cc1`, the z-score in [1] was -1.4; in assay [2], 0.352 (inactive); in [3], 0.897 (inactive); in [5] it was 0.31 (inactive); in assay [6], 0.777 (inactive); in assay [7] it was 0.547 (inactive). In addition, the z-score was 0.347 (inactive) in assay [8] and 1.02 in assay [9]. The composite z-score is 0.769 (inactive) in assay [4] and -0.104 in [10].

As to `COCCOC(=O)N1C(=O)[C@@]2(c3cc(C#CC4(O)CCCCCC4)ccc31)[C@H](C(=O)N1CCN(c3ncccn3)CC1)[C@H]1C(=O)O[C@H](c3ccccc3)[C@H](c3ccccc3)N1[C@@H]2c1ccc(O)cc1`, the z-score in assay [1] is -0.597; in [2] it was 1.04 (inactive); in assay [3], -0.0906 (inactive); in assay [5] it was 0.545 (inactive); in assay [6] it was 2.1 (inactive); in assay [7], -0.19 (inactive). In addition, the z-score in assay [8] is 0.37 (inactive); in [9] it was 0.74. Also, the composite z-score in assay [4] was 0.59 (inactive); in [10] it was -0.177.

`Cc1ccc(S[C@]2(C(=O)NCC(C)C)CC(=O)N(C3CCCCC3)[C@@H]2c2ccc(CO)cc2I)cc1`: the z-score was 0.33 in [1]; -1.05 (inactive) in assay [2]; 0.0989 (inactive) in assay [3]; -0.81 (inactive) in assay [5]; -0.115 (inactive) in [6]; 0.12 (inactive) in [7]. For the same compound, the z-score in assay [8] was 0.598 (inactive); in assay [9] it was -0.693. For the same compound, the composite z-score in [4] was -0.0804 (inactive); in assay [10] it was -0.0559.

For the compound `CO[C@H]1O[C@H](CO)[C@@H](OC(=O)Nc2cccc(F)c2)[C@H](OC(=O)Nc2ccc3c(c2)OCO3)[C@H]1OC(=O)Nc1ccc2c(c1)OCO2`, the z-score in assay [1] was -0.252; in assay [2], 1.55 (inactive); in assay [3], -1.53 (inactive); in [5], 1.38 (inactive); in assay [6] it was 1.48 (inactive); in [7], 1.49 (inactive). Further, the z-score in [8] was 0.378 (inactive); in assay [9] it was -1.89. The composite z-score in assay [4] is -0.222 (inactive); in assay [10] it was 0.652.

Turning to `C=CCOc1ccc([C@@H]2CC=C(C(=O)OCC)[C@H](c3cccc(Br)c3)N2S(=O)(=O)c2ccc(C)cc2)cc1`, the z-score in assay [1] is -0.696; in [2], 0.465 (inactive); in [3] it was 0.262 (inactive); in assay [5], 0.285 (inactive); in assay [6] it was -0.897 (inactive); in assay [7], -0.273 (inactive). In addition, the z-score in assay [8] is 1.05 (inactive); in [9], -0.155. Besides, the composite z-score in assay [4] was -1.92 (inactive); in assay [10], -0.258.

For the compound `CO[C@H]1O[C@H](CO)[C@@H](OC(=O)Nc2ccc(C(F)(F)F)cc2)[C@H](OC(=O)Nc2ccccc2)[C@H]1OC(=O)Nc1ccccc1`, the z-score in [1] was -5.15; in assay [2] it was 0.0673 (inactive); in [3], -6.47 (inactive); in assay [5] it was -0.276 (inactive); in assay [6], 2.72 (inactive); in [7], 0.201 (inactive). Besides, the figures for the z-score in [8] and in assay [9] were -1.17 (inactive) and -6.11, respectively. In addition, the composite z-score in assay [4] was 0.0214 (inactive); in assay [10], 0.166.

In the case of `COC(=O)[C@@]1(Cc2ccc(OC)cc2)[C@H]2c3cc(C(=O)N4CCCC4)n(CCc4ccc(O)c(OC)c4)c3C[C@H]2CN1C(=O)c1ccccc1`, the z-score is -0.21 in [1]; 0.768 (inactive) in assay [2]; -0.427 (inactive) in assay [3]; 0.467 (inactive) in assay [5]; 0.279 (inactive) in assay [6]; -0.744 (inactive) in assay [7]. In addition, the values for the z-score in [8] and in [9] were -0.939 (inactive) and -0.125, respectively. For the same compound, the composite z-score is -0.474 (inactive) in assay [4] and 0.659 in assay [10].

As to `CC(C)CNC(=O)[C@@]1(C)c2ccccc2C(=O)N(Cc2ccccc2)[C@H]1c1ccc(CO)cc1`, the z-score in assay [1] is 0.702; in assay [2], -0.11 (inactive); in assay [3], -0.0059 (inactive); in assay [5] it was -0.273 (inactive); in assay [6] it was -1.07 (inactive); in assay [7], 0.165 (inactive). Besides, the z-score in assay [8] was -0.185 (inactive); in [9], -0.551. Further, the figures for the composite z-score in assay [4] and in assay [10] were -0.362 (inactive) and -0.395, respectively.

`COCCOC(=O)N1C(=O)[C@@]2(c3cc(C#CC4(O)CCCCCC4)ccc31)[C@H](C(=O)N1CCc3cc(OC)c(OC)cc3C1)[C@H]1C(=O)O[C@H](c3ccccc3)[C@H](c3ccccc3)N1[C@@H]2c1ccccc1OCCO`: the z-score in [1] was 0.032; in assay [2] it was 1.96 (inactive); in assay [3], 0.162 (inactive); in assay [5], 1.01 (inactive); in assay [6], 2.98 (inactive); in assay [7] it was -0.0554 (inactive). The results for the z-score in [8] and in assay [9] were 0.585 (inactive) and 0.793, respectively. Moreover, the composite z-score in assay [4] was 0.666 (inactive); in [10] it was 0.0297.

Turning to `CC(C)C[C@@H]1NC(=O)[C@@H]2C[C@H](C(=O)NCc3ccc(F)cc3)[C@H](c3ccc(O)cc3)N2C1=O`, the z-score in [1] was -1.5; in assay [2], 0.0288 (inactive); in assay [3], 0.429 (inactive); in assay [5] it was 0.891 (inactive); in assay [6] it was -0.647 (inactive); in [7], -0.52 (inactive). For the same compound, the z-score in assay [8] was -1.2 (inactive); in assay [9] it was 0.734. Besides, the composite z-score is -1.36 (inactive) in assay [4] and 0.222 in assay [10].

These data come from PubChem BioAssay.
